Experimental findings from PubChem BioAssay (NCI) are described below.

The panel holds about 83,000 compounds, 20% with a hit somewhere; the sample as a whole holds those more often.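 Assay: single dose, 48 h. Readout: percent growth (0 = no net growth; negative = cell death). Active: <10.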 A number with no mark means an inactive call. Active and inactive are the calls of the source.

Test systems include SK-MEL-2 melanoma; EKVX NSCLC; SN12C renal; UO-31 renal; TK-10 renal; ACHN renal; CAKI-1 renal; A498 renal; CCRF-CEM leukemia; MOLT-4 leukemia; RPMI-8226 leukemia; OVCAR-8 ovarian; OVCAR-5 ovarian; OVCAR-4 ovarian; SK-OV-3 ovarian; IGROV1 ovarian; OVCAR-3 ovarian; HS 578T breast; NCI/ADR-RES ovarian.
Holding throughout (assay): NCI-60 one-dose screen, 48 h (100 = growth as untreated, 0 = no growth, -100 = all killed)
Holding throughout (settings): 10 µM unless noted

On to `CCc1c2c(nc3ccc(OC(=O)OCc4ccc(B5OC(C)(C)C(C)(C)O5)cc4)cc13)-c1cc3c(c(=O)n1C2)COC(=O)[C@]3(O)CC`, for which the growth was -30.5% (active) with SK-MEL-2 melanoma; 37.3% in the assay with EKVX NSCLC; -4.2% (active) in the assay on SN12C renal; -72.1% (active) in the assay with UO-31 renal; 0.26% (active) in the assay with TK-10 renal; -53.6% (active) in the assay on ACHN renal. The growth was -44.1% (active) with CAKI-1 renal; -65.1% (active) in the assay on A498 renal; 17.9% in the assay on CCRF-CEM leukemia; 20.3% in the assay on MOLT-4 leukemia; 8.86% (active) in the assay with RPMI-8226 leukemia; 0.492% (active) with OVCAR-8 ovarian. Besides, the growth with OVCAR-5 ovarian was -16% (active); in the assay with OVCAR-4 ovarian, 11.1%; in the assay on SK-OV-3 ovarian, 3.1% (active); in the assay with IGROV1 ovarian it was 6.81% (active); in the assay with OVCAR-3 ovarian, -17.5% (active); with HS 578T breast it was 20.7%. The growth in the assay on NCI/ADR-RES ovarian was -0.875% (active).

`COCCN(C(=O)c1ccc(F)cc1F)c1c(N)n(Cc2ccccc2)c(=O)[nH]c1=O`: the growth in the assay with SK-MEL-2 melanoma was 98.7%; in the assay on EKVX NSCLC, 109%; with SN12C renal it was 108%; in the assay with UO-31 renal, 83.4%; in the assay on TK-10 renal, 119%; with ACHN renal, 103%. For the same compound, the growth is 106% with CAKI-1 renal; 100% with A498 renal; 94.5% in the assay on CCRF-CEM leukemia; 98.1% with MOLT-4 leukemia; 112% in the assay on RPMI-8226 leukemia; 112% with OVCAR-8 ovarian. Moreover, the growth in the assay on OVCAR-5 ovarian is 92.2%; in the assay with OVCAR-4 ovarian, 98.9%; in the assay with SK-OV-3 ovarian, 111%; in the assay on IGROV1 ovarian it was 2.97% (active); in the assay on OVCAR-3 ovarian it was 115%; in the assay with HS 578T breast, 107%. In addition, the growth in the assay on NCI/ADR-RES ovarian is 110%.

`O=C1NC(=Nc2ccc(Cl)cc2)S/C1=C\c1cn(-c2ccccc2)nc1-c1ccccc1`: the growth is 103% with SK-MEL-2 melanoma; 85.3% with EKVX NSCLC; 79.3% with SN12C renal; 87.2% in the assay on UO-31 renal; 60.9% in the assay on TK-10 renal; 91.9% in the assay on ACHN renal. Also, the growth in the assay on CAKI-1 renal is 94.7%; in the assay on A498 renal, 79.7%; in the assay with CCRF-CEM leukemia, 60.6%; in the assay with MOLT-4 leukemia it was 81.7%; in the assay with RPMI-8226 leukemia, 83.3%; in the assay on OVCAR-8 ovarian it was 75.1%. The growth in the assay with OVCAR-5 ovarian was 98.6%; in the assay with OVCAR-4 ovarian it was 0.154% (active); with SK-OV-3 ovarian it was 104%; with IGROV1 ovarian, 79.7%; with OVCAR-3 ovarian, 89.2%; in the assay on HS 578T breast, 71%. Besides, the growth in the assay with NCI/ADR-RES ovarian was 91.6%.

On to `O=S(=O)(O)c1ccc(N/N=C/c2ccccc2Cl)cc1`, for which the growth is 102% in the assay on SK-MEL-2 melanoma; 116% with EKVX NSCLC; 106% in the assay with SN12C renal; 82.7% in the assay with UO-31 renal; 104% with TK-10 renal; 99.6% in the assay on ACHN renal. The growth in the assay on CAKI-1 renal is 89.8%; in the assay with A498 renal, 100%; with CCRF-CEM leukemia, 95.4%; in the assay on MOLT-4 leukemia it was 103%; in the assay with RPMI-8226 leukemia, 98.7%; in the assay with OVCAR-8 ovarian, 115%. Moreover, the growth is 104% with OVCAR-5 ovarian; 112% in the assay on OVCAR-4 ovarian; 112% in the assay on SK-OV-3 ovarian; 101% in the assay on IGROV1 ovarian; 119% with OVCAR-3 ovarian; 111% in the assay with HS 578T breast. Besides, the growth with NCI/ADR-RES ovarian was 110%.

For the compound `O=C(CCCCCCSc1nc(-c2ccccc2)cc(-c2ccc(Cl)cc2)n1)NO`, the growth is 81.3% with SK-MEL-2 melanoma; 44.5% with EKVX NSCLC; 20.7% in the assay on SN12C renal; -2.31% (active) with UO-31 renal; 21.1% in the assay with TK-10 renal; 4.89% (active) in the assay with ACHN renal. In addition, the growth in the assay with CAKI-1 renal was -7.71% (active); with A498 renal it was 24.2%; in the assay with CCRF-CEM leukemia, 0.872% (active); in the assay with MOLT-4 leukemia, 1.04% (active); in the assay on RPMI-8226 leukemia, 15.7%; in the assay with OVCAR-8 ovarian it was 8.67% (active). The growth in the assay with OVCAR-5 ovarian is 21.6%; with OVCAR-4 ovarian, 41.3%; in the assay with SK-OV-3 ovarian, 0.785% (active); with IGROV1 ovarian it was -19.6% (active); with OVCAR-3 ovarian, 25.2%; in the assay with HS 578T breast, 45.7%. The growth in the assay with NCI/ADR-RES ovarian was -25.5% (active).

On to `COc1ccc(C2C(c3nn[nH]n3)=C(N)Oc3c2ccc2ccccc32)cc1` (stereo not given), for which the growth with SK-MEL-2 melanoma is 61.5%; with EKVX NSCLC it was 83.4%; with SN12C renal, 64.9%; with UO-31 renal, 45.1%; in the assay with TK-10 renal it was 43.8%; in the assay on ACHN renal it was 68.6%. For the same compound, the growth in the assay with CAKI-1 renal was 34.3%; with A498 renal, 26.5%; with CCRF-CEM leukemia, 75.3%; with MOLT-4 leukemia, 52.6%; with RPMI-8226 leukemia, 66.5%; in the assay with OVCAR-8 ovarian it was 83.8%. In addition, the growth in the assay with OVCAR-5 ovarian was 104%; with OVCAR-4 ovarian it was 83.7%; with SK-OV-3 ovarian, 79.5%; in the assay with IGROV1 ovarian, 53.6%; in the assay with HS 578T breast, 76.4%; with NCI/ADR-RES ovarian, 28.3%.

In the case of `CC1=NOC(=O)/C1=C\c1ccc(O)cc1`, the growth in the assay with SK-MEL-2 melanoma was 113%; with EKVX NSCLC, 104%; in the assay on SN12C renal, 101%; in the assay with UO-31 renal, 85.7%; in the assay with TK-10 renal, 102%; in the assay with ACHN renal, 101%. Also, the growth is 95.4% with CAKI-1 renal; 86.7% in the assay on A498 renal; 94.1% in the assay with CCRF-CEM leukemia; 102% in the assay with MOLT-4 leukemia; 109% with RPMI-8226 leukemia; 98.3% with OVCAR-8 ovarian. Also, the growth with OVCAR-5 ovarian is 99.8%; in the assay on OVCAR-4 ovarian, 106%; with SK-OV-3 ovarian, 103%; with IGROV1 ovarian, 104%; in the assay on HS 578T breast, 98.3%; in the assay with NCI/ADR-RES ovarian, 106%.

On to `Cc1ccc(/C=C/c2c(C(=O)/C=C/c3ccc(C(F)(F)F)cc3)c(C)nc3ccccc23)cc1`, for which the growth in the assay with SK-MEL-2 melanoma is -20% (active); in the assay on EKVX NSCLC, -31.6% (active); with SN12C renal, -61.7% (active); in the assay with UO-31 renal it was -98% (active); in the assay with TK-10 renal, -71.1% (active); in the assay on ACHN renal it was -100% (active). Besides, the growth with CAKI-1 renal was -91.1% (active); in the assay with A498 renal, -80.8% (active); in the assay on CCRF-CEM leukemia, 9.01% (active); in the assay on MOLT-4 leukemia it was -4.49% (active); in the assay on RPMI-8226 leukemia it was -26.8% (active); in the assay on OVCAR-8 ovarian it was 4.18% (active). Further, the growth is -39.6% (active) with OVCAR-5 ovarian; -74.1% (active) in the assay with OVCAR-4 ovarian; -47.5% (active) in the assay with SK-OV-3 ovarian; -80.1% (active) in the assay with IGROV1 ovarian; -13.2% (active) in the assay on HS 578T breast; -0.26% (active) in the assay with NCI/ADR-RES ovarian.

Take `COc1ccc2c(c1)C(=O)/C(=C/c1cccc(OCC(=O)Nc3nc(C)c(C)s3)c1)O2`: the growth in the assay with SK-MEL-2 melanoma was 59.9%; in the assay on EKVX NSCLC, -45.3% (active); in the assay on SN12C renal, 3.1% (active); in the assay on UO-31 renal it was -79.1% (active); with TK-10 renal, -14.3% (active); with ACHN renal it was -56.5% (active). Further, the growth is -81.5% (active) in the assay on CAKI-1 renal; 97.2% with A498 renal; -69.6% (active) with CCRF-CEM leukemia; -65.4% (active) in the assay with MOLT-4 leukemia; -63.3% (active) in the assay on RPMI-8226 leukemia; 4.69% (active) with OVCAR-8 ovarian. Moreover, the growth in the assay on OVCAR-5 ovarian is -77.3% (active); in the assay on OVCAR-4 ovarian it was -66.7% (active); in the assay with SK-OV-3 ovarian it was 46.1%; in the assay with OVCAR-3 ovarian, -58.9% (active); in the assay with HS 578T breast, 5.38% (active); in the assay on NCI/ADR-RES ovarian, -59% (active).

`CC(C)CC(NC(=O)CN(Cc1ccccc1)S(C)(=O)=O)C(=O)O` (stereo not given): the growth was 125% in the assay on SK-MEL-2 melanoma; 97.9% in the assay with EKVX NSCLC; 108% in the assay on SN12C renal; 96.7% with UO-31 renal; 93.9% with TK-10 renal; 102% with ACHN renal. Besides, the growth in the assay with CAKI-1 renal is 62.2%; in the assay on A498 renal, 95.3%; in the assay on CCRF-CEM leukemia, 98.2%; in the assay with MOLT-4 leukemia, 94.7%; in the assay on RPMI-8226 leukemia, 102%; in the assay with OVCAR-8 ovarian, 100%. The growth in the assay with OVCAR-5 ovarian was 94%; with OVCAR-4 ovarian, 104%; with SK-OV-3 ovarian, 90.9%; in the assay on HS 578T breast it was 91.6%; in the assay on NCI/ADR-RES ovarian it was 98.9%.

As for `O=c1c2c3c(sc2n2c(-c4cn(-c5ccccc5)nc4-c4ccc(Cl)cc4)nnc2n1Cc1ccccc1)CCCC3`, the growth is 97.8% in the assay on SK-MEL-2 melanoma; 87.1% in the assay on EKVX NSCLC; 91.2% with SN12C renal; 4.67% (active) in the assay with UO-31 renal; 107% in the assay on TK-10 renal; 99.2% with ACHN renal. For the same compound, the growth with CAKI-1 renal is 100%; in the assay with A498 renal it was 100%; in the assay with CCRF-CEM leukemia it was 81.1%; in the assay with MOLT-4 leukemia it was 85.4%; with RPMI-8226 leukemia, 94.1%; in the assay on OVCAR-8 ovarian, 97.1%. The growth in the assay with OVCAR-5 ovarian was 103%; in the assay on OVCAR-4 ovarian it was 95.5%; in the assay with SK-OV-3 ovarian, 109%; in the assay with OVCAR-3 ovarian, 103%; in the assay with HS 578T breast, 96.9%; in the assay on NCI/ADR-RES ovarian it was 101%.

Regarding `COc1cc(/C=C/C(=O)N2CCN(C(=O)c3cc(OC)c(OC)c(OC)c3)CC2)ccc1OCCCN1C(=O)c2cccc3cccc(c23)C1=O`, the growth in the assay with SK-MEL-2 melanoma is 49.3%; in the assay with EKVX NSCLC, 114%; with SN12C renal, 93.7%; in the assay on UO-31 renal, 42.1%; in the assay with TK-10 renal, 97.5%; with ACHN renal, 80.7%. The growth in the assay with CAKI-1 renal is 72.9%; in the assay on A498 renal it was 62.2%; in the assay on CCRF-CEM leukemia, 27.1%; with MOLT-4 leukemia it was 49.6%; with RPMI-8226 leukemia it was 21.6%; in the assay with OVCAR-8 ovarian it was 50.6%. Besides, the growth in the assay on OVCAR-5 ovarian was 107%; in the assay with OVCAR-4 ovarian, 77.9%; in the assay with SK-OV-3 ovarian, 121%; in the assay on OVCAR-3 ovarian, 73.5%; in the assay on HS 578T breast it was 38.6%; in the assay with NCI/ADR-RES ovarian, 68.9%.
